Data as given in PubChem BioAssay AID1159580 (chemical genetic matrix, 2015).
Values joined by “and” are separate entries in the source; they are usually repeats but may differ in a detail not shown here. Identical values can stand only once. Out of some 5,500 compounds screened, about 2,000 (36%) were called active. Roughly 18% stayed inconclusive and do not appear here. No stated cut-off is given here; in the data, active means normalized growth mostly below about 0.91 (no sharp cut-off); inconclusive means no clear call, values can overlap the other calls; inactive means mostly above about 0.92. This is one part of the list.

Assay: chemical genetic growth profiling, strain panel (AID 1159580);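 further: tested at 20 µM; growth read once vehicle control cultures reached saturation at 30 °C; 1 = growth at the plate median or of vehicle wells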
Settings: S. cerevisiae deletion strains, growth OD

Measured: normalized growth

CO[C@H]1C[C@H](O[C@H]2[C@H](C)[C@@H](OC3O[C@H](C)C[C@H](N(C)C)[C@H]3OC(C)=O)[C@@H](C)C[C@]3(CO3)C(=O)[C@H](C)[C@@H](OC(C)=O)[C@@H](C)[C@@H](C)OC(=O)[C@@H]2C)O[C@@H](C)[C@@H]1OC(C)=O (some centres undefined)
inactive: locus YAL021C, strain ccr4, stronger effect = lower value 0.998 | locus YAL026C, strain drs2, stronger effect = lower value 1.01 | locus YAL030W, strain snc1, stronger effect = lower value 0.989 | locus YBL061C, strain skt5, stronger effect = lower value 1 | locus YBR009C, strain hhf1, stronger effect = lower value 0.997 | locus YBR021W, strain FUR4, stronger effect = lower value 0.996 | locus YBR023C, strain chs3, stronger effect = lower value 0.996 | locus YBR171W, strain sec66, stronger effect = lower value 1.01 | locus YBR229C, strain ROT2, stronger effect = lower value 1.01 | locus YBR231C, strain swc5, stronger effect = lower value 0.996 | locus YBR279W, strain paf1, stronger effect = lower value 1 | locus YCL011C, strain gbp2, stronger effect = lower value 1.01 | locus YCL016C, strain dcc1, stronger effect = lower value 1 | locus YCL029C, strain bik1, stronger effect = lower value 0.997 | locus YCL061C, strain MRC1, stronger effect = lower value 0.992 | locus YCL069W, strain vba3, stronger effect = lower value 0.994 | locus YCR088W, strain abp1, stronger effect = lower value 0.994 | locus YDL005C, strain med2, stronger effect = lower value 0.985 | locus YDL035C, strain GPR1, stronger effect = lower value 1.01 | locus YDL040C, strain nat1, stronger effect = lower value 0.998 | locus YDL074C, strain BRE1, stronger effect = lower value 1 | locus YDL101C, strain DUN1, stronger effect = lower value 1.01 | locus YDL134C, strain PPH21, stronger effect = lower value 1 | locus YDL185W, strain tfp1, stronger effect = lower value 0.981 | locus YDL192W, strain arf1, stronger effect = lower value 0.989 | locus YDR001C, strain nth1, stronger effect = lower value 0.992 | locus YDR069C, strain doa4, stronger effect = lower value 0.998 | locus YDR101C, strain arx1, stronger effect = lower value 1.01 | locus YDR137W, strain rgp1, stronger effect = lower value 1 | locus YDR159W, strain sac3, stronger effect = lower value 0.997 | locus YDR162C, strain NBP2, stronger effect = lower value 1 | locus YDR195W, strain ref2 1 | locus YDR297W, strain sur2, stronger effect = lower value 0.991 | locus YDR318W, strain mcm21, stronger effect = lower value 0.993 | locus YDR334W, strain swr1, stronger effect = lower value 1 | locus YDR335W, strain msn5, stronger effect = lower value 0.998 | locus YDR388W, stronger effect = lower value 0.979 | locus YDR392W, strain spt3, stronger effect = lower value 0.996 | locus YDR502C, strain sam2, stronger effect = lower value 0.977 | locus YEL003W, strain gim4, stronger effect = lower value 1 | locus YEL037C, strain rad23, stronger effect = lower value 0.998 | locus YEL061C, strain CIN8 (second series), stronger effect = lower value 1 | locus YEL061C, strain CIN8, stronger effect = lower value 1.01 | locus YER015W, strain faa2, stronger effect = lower value 0.998 | locus YER016W, strain bim1, stronger effect = lower value 0.997 | locus YER110C, stronger effect = lower value 0.988 | locus YER111C, strain swi4, stronger effect = lower value 1.01 | locus YER155C, strain BEM2 (second series), stronger effect = lower value 0.994 | locus YER155C, strain BEM2, stronger effect = lower value 1.01 | locus YER167W, strain BCK2, stronger effect = lower value 1 | locus YFR010W, strain ubp6, stronger effect = lower value 1.01 | locus YGL078C, strain dbp3, stronger effect = lower value 0.984 | locus YGL086W, strain mad1, stronger effect = lower value 1 | locus YGL167C, strain pmr1, stronger effect = lower value 0.996 | locus YGL173C, strain kem1, stronger effect = lower value 1.01 | locus YGL227W, strain vid30, stronger effect = lower value 1.02 | locus YGL240W, strain doc1, stronger effect = lower value 1.01 | locus YGL248W, strain PDE1, stronger effect = lower value 1.01 | locus YGL253W, strain hxk2, stronger effect = lower value 0.991 | locus YGR078C, strain PAC10, stronger effect = lower value 1.01 | locus YGR135W, strain pre9, stronger effect = lower value 0.986 | locus YGR252W, strain gcn5, stronger effect = lower value 0.933 | locus YHR013C, strain ard1, stronger effect = lower value 0.986 | locus YHR027C, strain rpn1, stronger effect = lower value 0.995 | locus YHR030C, strain SLT2, stronger effect = lower value 1.01 and 0.973 | locus YHR079C, strain IRE1 (second series), stronger effect = lower value 0.992 | locus YHR079C, strain IRE1, stronger effect = lower value 0.987 | locus YHR094C, strain hxt1, stronger effect = lower value 0.988 | locus YHR129C, strain ARP1, stronger effect = lower value 1.01 | locus YHR142W, strain chs7, stronger effect = lower value 1.01 | locus YHR200W, strain rpn10, stronger effect = lower value 0.992 | locus YIL066C, strain RNR3, stronger effect = lower value 1.01 | locus YIL073C, strain SPO22, stronger effect = lower value 1 | locus YIL125W, strain kgd1, stronger effect = lower value 0.988 | locus YIR030C, strain dcg1, stronger effect = lower value 1 | locus YJL092W, strain hpr5, stronger effect = lower value 1 | locus YJL095W, strain BCK1 (second series), stronger effect = lower value 0.99 | locus YJL095W, strain BCK1, stronger effect = lower value 1.01 and 0.973 | locus YJL115W, strain asf1, stronger effect = lower value 1.02 | locus YJL129C, strain trk1, stronger effect = lower value 0.979 | locus YJL134W, strain LCB3, stronger effect = lower value 1 | locus YJL154C, strain vps35, stronger effect = lower value 0.987 | locus YJL164C, strain tpk1, stronger effect = lower value 1 | locus YJL166W, strain qcr8, stronger effect = lower value 1 | locus YJL168C, strain set2, stronger effect = lower value 0.994 | locus YJL187C, strain SWE1 (second series), stronger effect = lower value 1.01 | locus YJL187C, strain SWE1, stronger effect = lower value 1 | locus YJR043C, strain POL32, stronger effect = lower value 0.986 | locus YJR066W, strain TOR1, stronger effect = lower value 0.955
